Screens: PubChem, National Center for Advancing Translational Sciences (NCATS)
The sample as a whole holds a higher share of hits than the screen did.
VDR inhibitor: inhibitors of human vitamin D receptor; P11473; VDR-SRC2-3 peptide fluorescence polarization, 2 h; Potency, µM, inactives show max response, negative = inhibition, actives largely listed as inhibitors; 400,000 compounds, 0.93% hits; note: potency is the fitted concentration of half-maximal effect; % is set by controls: 0 for no effect and ±100 for the full control effect
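Two reagent solutions held at 4 deg C in the dark were dispensed, compounds pinned at 23 nl, and the mixture incubated 2 h at room temperature. Read-out: fluorescence polarization of VDR–SRC2-3 peptide binding.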
12-LOX inh: ALOX12 (human) lipoxygenase inhibition; purified 12hLO, xylenol orange hydroperoxide absorbance; AID 1671190; 580,000 compounds, 1.1% hits; Potency, µM (highest dose often 108 µM), for the others: top-dose activity change, negative = inhibition, actives largely listed as inhibitors; note: potency is the fitted concentration of half-maximal effect; % is set by controls: 0 for no effect and ±100 for the full control effect
Target sequence (P18054 whole entry, looked up): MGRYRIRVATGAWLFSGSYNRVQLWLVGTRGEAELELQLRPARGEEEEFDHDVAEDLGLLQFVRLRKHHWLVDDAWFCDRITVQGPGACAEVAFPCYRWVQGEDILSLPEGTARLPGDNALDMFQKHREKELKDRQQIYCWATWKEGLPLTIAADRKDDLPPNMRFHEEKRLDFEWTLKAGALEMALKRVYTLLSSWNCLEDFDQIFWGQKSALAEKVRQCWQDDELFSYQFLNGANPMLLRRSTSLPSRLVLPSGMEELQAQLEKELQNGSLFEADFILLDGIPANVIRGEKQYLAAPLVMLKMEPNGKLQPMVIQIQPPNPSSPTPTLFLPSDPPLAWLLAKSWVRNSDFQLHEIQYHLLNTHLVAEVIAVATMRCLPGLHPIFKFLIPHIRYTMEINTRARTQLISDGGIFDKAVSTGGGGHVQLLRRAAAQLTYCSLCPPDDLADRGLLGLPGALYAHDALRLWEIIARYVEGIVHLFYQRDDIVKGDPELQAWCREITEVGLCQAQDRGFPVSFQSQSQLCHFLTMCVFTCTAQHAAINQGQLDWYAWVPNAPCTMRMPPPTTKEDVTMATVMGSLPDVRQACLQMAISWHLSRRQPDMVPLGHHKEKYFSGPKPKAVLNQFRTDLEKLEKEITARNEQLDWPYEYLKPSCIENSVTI
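Purified human 12hLO (150 nM final) in 25 mM Hepes, 0.01% Triton X-100, pH 7.0 was preincubated 15 min at room temperature with compound. Then 40 uM arachidonic acid was added, 30 min. Hydroperoxide was read by Fe-XO absorbance ratio 573/405 nm.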
GRP78 ERSR act: induces the endoplasmic reticulum stress response in human glioma cells; Potency, µM, for inactives: at the top dose activation, usual class: activators; U87-MG GRP78 promoter luciferase reporter, 16 h; 420,000 compounds, 0.02% hits; note: potency is the fitted concentration of half-maximal effect; series mostly up to about 76 µM; % of control where 0% means no effect; nearly all actives have a fitted effect of over 35% in size
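Stably transfected U87-MG glioma cells carrying a GRP78-based luciferase sensor; 16 h compound incubation. Luminescence end-point read 10 min after Bright-Glo addition at room temperature.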
Sfp PPTase inh: inhibitors of Bacillus subtilis Sfp phosphopantetheinyl transferase | Potency, µM, for the others: largest response in the series, negative = inhibition, actives largely listed as inhibitors | Biochemical Sfp PPTase activity, qHTS | 310,000 compounds, 3.5% hits | AID 1490 | Q9F4F7;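 note: the enzyme is Sfp with the accession as filed and its product quenches rhodamine fluorescence; potency is the fitted concentration of half-maximal effect; 0% = enzyme reaction without inhibitor and -100% = no enzyme wells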
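Compounds were incubated with enzyme (final 15 nM) for 15 min at room temperature before substrate addition started the reaction. Fluorescence at 525 nm excitation, 598 nm emission was recorded immediately and after 30 minutes.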
G9a block: blocks human histone lysine methyltransferase G9a; 350,000 compounds, 8.8% hits; Potency, µM (doses to about 102 µM), for the others: at the highest dose activity, negative = inhibition, most hits filed as inhibitors; G9a H3K9 monomethylation, AlphaScreen, 2 h; Q96KQ7; note: potency is the fitted concentration of half-maximal effect; % is set by controls: 0 for no effect and ±100 for the full control effect; nearly all actives have a fitted effect of over 75% in size
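Quantitative HTS format: methyltransferase activity on a biotin-tagged H3K9 peptide is measured by AlphaScreen, using a rabbit anti-monomethyl-H3K9 antibody with streptavidin donor and anti-IgG acceptor beads. Final levels are 20 nM enzyme, 500 nM peptide, 20 uM SAM; 2 h RT.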
USP1 UbRho: USP1-UAF1 deubiquitinase inhibition validated. shares compounds with VDR inhibitor. Ub-Rhodamine cleavage, fluorescence kinetic read. Potency, µM (titrated, usually from 114 µM), for inactives: top-dose activity change, negative = inhibition, actives largely listed as inhibitors. 50 compounds, 50% hits. AID 540327
VDR confirm: confirmation of human vitamin D receptor inhibitors | 840 compounds, 89% hits | Potency, µM, actives largely listed as inhibitors | VDR-coactivator inhibition assay, qHTS confirmation | shares compounds with VDR inhibitor; note: potency is the fitted concentration of half-maximal effect
VDR FP: confirmation of human VDR-coactivator binding inhibitors, fluorescein label; shares compounds with VDR inhibitor; VDR-coactivator binding, fluorescein fluorescence polarization; Potency, µM (series often up to 57.1 µM), for the others: at the highest dose activity change, negative = inhibition, hits mostly inhibitors; 840 compounds, 48% hits; AID 602200; note: potency is the fitted concentration of half-maximal effect
VDR bla: VDR (human) inhibition, cell-based beta-lactamase validation. AID 602202. shares compounds with VDR inhibitor. Potency, µM (doses to about 46.1 µM), inactives show at the highest dose activity change, negative = inhibition, actives largely listed as inhibitors. 840 compounds, 23% hits. VDR beta-lactamase reporter cells, FRET ratio; cells co-treated with VDR agonist LG190178; note: potency is the fitted concentration of half-maximal effect; % is set by controls: 0 for no effect and ±100 for the full control effect
VDR cytotox: counter-screen for vitamin D receptor inhibitors: cytotoxicity | shares compounds with VDR inhibitor | cytotoxicity counter-screen, cell viability, qHTS | Potency, µM (highest dose often 48.3 µM), inactives show top-dose activity change, negative = cytotoxicity, actives largely listed as cytotoxic | 840 compounds, 18% hits | AID 602204;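 note: potency is the fitted concentration of half-maximal effect; plate controls were DMSO for no effect and high-concentration cycloheximide for full effect; nearly all actives have a fitted effect of over 75% in size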
An asterisk follows results filed as active; i = inactive; ? = inconclusive; nt = no result shown; ! = a repeat was not active; [ ] = another dose, or the depositor's remark. Calls come from the whole dose curve; as a rule, active = well fitted curve in the direction sought with a large enough effect; inconclusive = small, poorly fitted or top-dose-only effect, or another doubt; inactive = no such curve, though single readings can be large; an effect the other way counts as inactive or inconclusive.

SMILES | VDR inhibitor | 12-LOX inh | GRP78 ERSR act | Sfp PPTase inh | G9a block | VDR confirm | VDR FP | VDR bla | VDR cytotox | others
CC(C)Oc1ccc(C(=O)/C=C2/C(=O)Nc3ccccc32)cc1 | 28µM* | ? | ? | -21% | 40µM* | 15* | 10µM* | -10% | ?
O=C(/C=C/c1c(F)cccc1Cl)c1ccc(F)cc1 | 45µM* | -12% | ? | ? | 30%[59 µM] | 11* | 8.9µM* | 29% | -17%
O=S(=O)(/N=C(/Sc1ccc(Cl)cc1)c1ccccc1)c1ccccc1 | 35µM* | nt | 1% | nt | nt | 3.5* | 11µM* | 0% | 11%
O=[N+]([O-])c1ccc(Cl)c(S(=O)(=O)/N=C(/Sc2ccc(Br)cc2)c2ccccc2)c1 | ? | nt | -3% | nt | nt | 7.1* | 5µM* | 10% | 8%
O=C(/C=C/c1ccccc1)n1cnnc1SC/C=C/c1ccccc1 | 40µM* | -9% | 0% | ? | 20µM* | 17* | ? | 12% | -5%
c1ccc(-c2nn3c(Cn4cnc5ccccc54)nnc3s2)cc1 | ? | 7.1µM*! | -6% | 10µM* | 1.3µM* | 20* | 7.1µM* | -21% | -19%
COc1ccc(C2/C(=C(/O)c3ccc(C)cc3)C(=O)C(=O)N2c2ccccn2)cc1OC (stereo not drawn) | -29% | 0% | -1% | -16% | ? | nt | nt | nt | nt
C[C@@H]1c2ccccc2CN1CC1=NCCN1 | 3% | i | -3% | -5% | nt | nt | nt | nt | nt | USP1 UbRho=-11%
O=C(N[C@H]1CC[C@@]23CCCN2C(=O)CCC[C@H]3[C@H]1Cc1ccccc1)c1cccc(Cl)c1 | nt | 2% | nt | nt | nt | nt | nt | nt | nt
O=C1ON=C(c2ccccc2)/C1=C/c1ccco1 | ? | 7.9µM* | 0% | 50µM* | 32µM* | 8.4* | ? | -30% | ?
CC1(C)Cc2c(sc3c2c2nc(Cc4ccccc4)nn2c(=O)n3CC(=O)c2ccccc2)CO1 | nt | -6% | nt | nt | nt | nt | nt | nt | nt
Nc1c(-c2nc3ccccc3[nH]2)c2ccccn2c1C(=O)c1ccc(Cl)cc1 | nt | 18% | nt | nt | nt | nt | nt | nt | nt
CCOC(=O)CNCCC(=O)c1ccc(Br)cc1 | 50µM* | 28µM* | -12% | -13% | 7.1µM* | 21* | 22µM* | ? | ?
CCc1ccc(C(=O)CSc2n[nH]c(CC)n2)cc1 | nt | 4% | nt | nt | nt | nt | nt | nt | nt
NS(=O)(=O)c1ccc(NC(=O)c2nc(S(=O)(=O)Cc3ccccc3F)ncc2Cl)cc1 | nt | nt | -11% | nt | nt | 5* | 3.5µM* | ? | 11%
Cc1nn(C(=O)C2CC2)c(C)c1Sc1ccc(Cl)cc1 | -10% | 197% | 1% | 0% | 44%[59 µM] | nt | nt | nt | nt
Fc1cccc(Nc2c3c(nc4ccccc24)CCC3)c1 | -15% | ? | -1% | 1% | -9%[2.33 µM] | nt | nt | nt | nt
COC(=O)CC1=NN(c2ccc(OC)cc2)C(=O)/C1=C\c1ccc(Cl)cc1 | 40µM* | ? | -2% | 6% | 20µM* | 21* | ? | -5% | -10%
CCCn1c(C)cc(C(=O)CSc2nnc(COc3ccccc3Cl)n2C)c1C | nt | 10% | nt | nt | nt | nt | nt | nt | nt
CC(=O)Nc1ccc(S(=O)(=O)N2CCC(NC(=O)CC(C)(C)C)CC2)cc1 | nt | 13% | nt | nt | nt | nt | nt | nt | nt
O=C1CCC(C(=O)Nc2cccc(S(=O)(=O)Nc3ccccc3F)c2)=NN1 | 25µM* | 32µM* | -1% | nt | nt | ? | ? | 25% | 14%
CCOC(=O)/C(C#N)=C\C1=C(N2CCOCC2)C(=C/c2ccccc2)/CC1 | nt | -1% | nt | nt | nt | nt | nt | nt | nt
COc1cc(/C=C2\Oc3cc(O)ccc3C2=O)ccc1O | 2% | ? | 1% | -4% | 23%[12.7 µM] | nt | nt | nt | nt
CNS(=O)(=O)c1ccc(NC(=O)c2csc(C)c2)cc1 | 13% | ? | 5% | 21% | 60% | nt | nt | nt | nt
Cc1ccc(CN2CCCN(c3cccc(C(=O)N4CCCCCC4)c3)C2=O)cc1 | nt | -5% | nt | nt | nt | nt | nt | nt | nt
CCOc1ccc(C(=O)CCN2CCCCCC2)cc1 | 25µM* | 130% | -17% | ? | 5µM* | 27* | ? | ? | ?
